Assay [1] in a line: inhibitors of TNFa-induced NFkB p65 translocation, primary screen, imaging, HUVEC, MLSMR starter and 10KST1 sets (AID 438;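 active means inhibition above 20% together with a positive visual image hit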;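 further: compound added about 3h40 before a 20 min TNFalpha stimulation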;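 on inhibition: signal is the nuclear over cytoplasmic p65 intensity ratio per well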). To be noted: HUVEC TNFa-induced p65 nuclear translocation; cell count: measured here: nuclei count (cytotoxicity indicator), at 2.08 µM; inhibition: at 2 µM, stronger effect = higher value, 0% TNFa-plus-vehicle, 100% no-TNFa wells.
Assay [2] in a line: inhibitors of mutant huntingtin aggregation, primary screen, imaging, exon1htt(103Q)mCFP cells, high-content imaging (AID 483;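 active means visual image review flags a hit and inhibition of aggregation exceeds 20%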;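 further: compound exposure lasted 3 days before fixation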;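 on nuclei count: percent of the per-plate median nuclei count of sample wells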). The following applies: exon1htt(103Q)mCFP cell line, aggregate imaging, at 2 µM; inhibition of aggregation: stronger effect = higher value; nuclei count: measured here: cell count, toxicity.
Assay [3] is described as follows: inhibitors of E-selectin induction by TNFa, primary screen, imaging, HUVEC, immunofluorescence, MLSMR starter and 10KST1 sets (AID 487).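 On inhibition: signal is fraction of cell area covered by stained E-selectin grains.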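 On nuclei count: 100% = median nuclei count of all wells on the same plate.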 The following applies: HUVEC TNFalpha-induced E-selectin immunofluorescence imaging, at 2 µM; inhibition: stronger effect = higher value; nuclei count: measured here: cell number, toxicity.
The target of assay [4] is Voltage-gated potassium channel subunit beta-2 (Rattus norvegicus) (UniProt P62483). Kind of assay: KvBeta enzyme negative modulators, primary screen, biochemical, NADPH fluorescence (AID 622;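 active means fluorescence slope higher than the sample average by over 3 SD, cut at about -0.22 in these data, passing the limit was not always enough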;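 further: slope of raw intensity against log time taken from 70 to 1610 s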). The following applies: recombinant KvBeta, 4-cyanobenzaldehyde reduction, at 10 µM, stronger effect = higher value.
Sequence of Voltage-gated potassium channel subunit beta-2 (Rattus norvegicus) (P62483 whole entry, looked up): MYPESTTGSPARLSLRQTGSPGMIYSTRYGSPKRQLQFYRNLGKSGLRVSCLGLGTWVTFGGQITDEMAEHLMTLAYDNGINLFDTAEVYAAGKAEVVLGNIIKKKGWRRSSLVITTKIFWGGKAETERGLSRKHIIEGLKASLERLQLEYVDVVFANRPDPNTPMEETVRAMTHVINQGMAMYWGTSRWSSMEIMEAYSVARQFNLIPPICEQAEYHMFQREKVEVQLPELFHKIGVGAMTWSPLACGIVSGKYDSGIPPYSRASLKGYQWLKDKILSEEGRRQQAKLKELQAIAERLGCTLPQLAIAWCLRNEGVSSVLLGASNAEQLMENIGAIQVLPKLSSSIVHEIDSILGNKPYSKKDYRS
For assay [5] the target is unchanged. Kind of assay: KvBeta positive modulators, primary screen, biochemical, NADPH fluorescence (AID 623;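 active means NADPH fluorescence slope more negative than the mean of all samples by about 3 SD, 99.7% confidence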;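 further: fluorescence intensity change per second fitted from 20 to 320 s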). The following applies: Recombinant KvBeta, NADPH fluorescence decrease slope, 10 min; at 10 µM; stronger effect = lower value.
For assay [6], the target named is Alpha-2C adrenergic receptor (Homo sapiens) (UniProt P18825). Kind of assay: modulators of alpha2C/GIRK thallium flux, primary screen, cell-based, HEK293 alpha2C/GIRK1/2 (AID 624;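 active means fluorescence slope after compound addition differing from the mean of all screened samples at 99.7% confidence, in either direction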;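 further: slope of fluorescence ratio to pre-addition baseline per second over 15 to 24 s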). To be noted: thallium flux BTC fluorescence, at 10 µM, actives lie on both sides.
Sequence of Alpha-2C adrenergic receptor (Homo sapiens) (P18825 whole entry, looked up): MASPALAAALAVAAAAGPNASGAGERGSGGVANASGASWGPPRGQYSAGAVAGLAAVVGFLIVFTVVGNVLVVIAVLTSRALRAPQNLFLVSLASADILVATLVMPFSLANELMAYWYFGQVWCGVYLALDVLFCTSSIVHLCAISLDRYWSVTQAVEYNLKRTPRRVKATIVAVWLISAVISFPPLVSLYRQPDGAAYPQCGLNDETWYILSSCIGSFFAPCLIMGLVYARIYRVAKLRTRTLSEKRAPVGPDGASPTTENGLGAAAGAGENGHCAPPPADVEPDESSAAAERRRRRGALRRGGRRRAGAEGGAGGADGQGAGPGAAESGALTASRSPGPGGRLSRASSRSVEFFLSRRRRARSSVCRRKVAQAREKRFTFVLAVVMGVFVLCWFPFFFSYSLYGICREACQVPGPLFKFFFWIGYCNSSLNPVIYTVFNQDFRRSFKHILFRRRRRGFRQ
Assay [7] is described as follows: inhibitors of Sendai virus-induced IRF3 signaling, primary screen, TLR/RLR signaling modifier project, cell-based, Sendai virus stimulus, luciferase, 10K MLSCN set (AID 602276;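 active means inhibition at or above 50% at 10 µM; inactive means inhibition below 50%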;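 further: firefly luciferase from ISG56 promoter only with Renilla not read in this screen; 0% = Sendai virus plus DMSO and 100% = medium plus DMSO without virus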). To be noted: HEK293 RL24 IRF3 luciferase reporter, at 10 µM, stronger effect = higher value. Background: In a reporter assay the amount or activity of a reporter protein is the signal.
The nature of assay [8]: inhibitors of poly I:C-induced TLR3 signaling, primary screen, cell-based, poly I:C stimulus, luciferase, 10K MLSCN set (AID 602277;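 active means inhibition of the reporter signal at or above 50%; inactive means inhibition below 50%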). To be noted: HEK293-TLR3 RL24 IRF3 luciferase reporter, at 10 µM, stronger effect = higher value.

Here are results for 14 compounds from PubChem BioAssay.

Molecules are shown by their SMILES. Calls of active or inactive are those of the source.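 How the source made its calls, unless noted: active means visually confirmed hit in the image check and inhibition above 20%; inconclusive means visually confirmed hit but inhibition not above 20%; inactive means no visual hit in the image check.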

With `O=C1C2C3C=CC(C3)C2C(=O)N1c1cccc(N2C(=O)C3C4C=CC(C4)C3C2=O)n1` (centres undefined), in assay [1], the cell count was found to be 227. Further, the inhibition was 8.4% (inactive) in assay [1], -160% (inactive) in assay [3], 3.37% (inactive) in assay [7] and 21.6% (inactive) in assay [8]. For the same compound, the inhibition of aggregation in assay [2] was -5.5% (inactive). Also, the values for the nuclei count in assay [2] and in assay [3] were 109% and 137%, respectively. For the same compound, the fluorescence slope in assay [4] is -0.549 (inactive). Moreover, the NADPH fluorescence slope in assay [5] was -1.2e-05 (inactive). In addition, the slope in assay [6] is 0.00682 (inactive).
As for `CCN1CCN(C(c2ccc(F)cc2)c2nnnn2Cc2cccs2)CC1` (centres undefined), in assay [1], the cell count was determined as 605. The inhibition in assay [1] was -8.6% (inactive); in assay [3], -35.5% (inactive); in assay [7] it was 4.23% (inactive); in assay [8], 21.4% (inactive). Besides, the inhibition of aggregation in assay [2] was 1.9% (inactive). Further, the nuclei count in assay [2] is 48.7%; in assay [3] it was 96.1%. For the same compound, the fluorescence slope in assay [4] was -0.339 (inactive). For the same compound, the NADPH fluorescence slope in assay [5] was 1.5e-05 (inactive). In addition, in assay [6], the slope is 0.00582 (inactive).
With `O=S(=O)(NCc1cn2ccccc2n1)c1cc(F)ccc1F`, the cell count in assay [1] stood at 282. Further, the inhibition in assay [1] was 4.3% (inactive); in assay [3] it was 9.5% (inactive); in assay [7], -0.696% (inactive); in assay [8], 8.79% (inactive). Further, the inhibition of aggregation in assay [2] was 19.7% (inactive). The figures for the nuclei count in assay [2] and in assay [3] were 78.5% and 88.5%, respectively. The fluorescence slope in assay [4] is -0.287 (inactive). The NADPH fluorescence slope in assay [5] was -5.3e-05 (inactive). Moreover, the slope in assay [6] was 0.00441 (inactive).
`Fc1ccccc1C(c1nnnn1Cc1ccc2c(c1)OCO2)N1CCN(Cc2ccccc2)CC1` (centres undefined): the cell count in assay [1] was found to be 324. The inhibition is -0.8% (inactive) in assay [1], 30.7% (inactive) in assay [3], -8.04% (inactive) in assay [7] and -3.59% (inactive) in assay [8]. Besides, the inhibition of aggregation in assay [2] was -2.5% (inactive). Also, the nuclei count amounted to 112% in assay [2] and 108% in assay [3]. For the same compound, the fluorescence slope in assay [4] is -0.631 (inactive). Besides, the NADPH fluorescence slope in assay [5] is 1.1e-05 (inactive). In addition, the slope in assay [6] is 0.00506 (inactive).
For the compound `CCOC(=O)C1CCN(Cc2ccc(OC)c(C)c2OC)CC1`, in assay [1], the cell count was 313. For the same compound, the inhibition is -1.3% (inactive) in assay [1], -41.2% (inactive) in assay [3], -3.21% (inactive) in assay [7] and 7.91% (inactive) in assay [8]. The inhibition of aggregation in assay [2] was -10.2% (inactive). In addition, the nuclei count in assay [2] came out at 107%; in assay [3], 108%. The fluorescence slope in assay [4] was -0.539 (inactive). Besides, in assay [5], the NADPH fluorescence slope was -2.1e-05 (inactive). For the same compound, the slope in assay [6] is 0.00556 (inactive).
Turning to `Cn1c(=O)c2c(nc(SCC(=O)NCc3ccco3)n2C)n(C)c1=O`, in assay [1], the cell count came to 616. Besides, the inhibition was 1.7% (inactive) in assay [1], -63.1% (inactive) in assay [3], 3.04% (inactive) in assay [7] and 5.37% (inactive) in assay [8]. Moreover, the inhibition of aggregation in assay [2] is 19% (inactive). In addition, the nuclei count in assay [2] was 78.5%; in assay [3] it was 100%. For the same compound, the fluorescence slope in assay [4] was -0.611 (inactive). Further, in assay [5], the NADPH fluorescence slope was 1.2e-05 (inactive). Also, the slope in assay [6] was 0.00578 (inactive).
Take `CCOc1ccc(-c2nc(C#N)c(N3CCCCCC3)o2)cc1`: the cell count in assay [1] amounted to 759. For the same compound, the inhibition in assay [1] is 6% (inactive); in assay [3], -122% (inactive); in assay [7], -2.19% (inactive); in assay [8], 4.25% (inactive). In assay [2], the inhibition of aggregation was 11.5% (inactive). Besides, the nuclei count in assay [2] was determined as 110%; in assay [3], 114%. In assay [4], the fluorescence slope is -0.579 (inactive). Besides, the NADPH fluorescence slope in assay [5] is -1.9e-05 (inactive). In assay [6], the slope is 0.0066 (inactive).
As for `CCOC(=O)CC(=O)c1cc(OC)c(OC)c(OC)c1`, the cell count in assay [1] was 640. The inhibition in assay [1] was -0.6% (inactive); in assay [3], -56% (inactive); in assay [7], 5.89% (inactive); in assay [8], 12.4% (inactive). Besides, the inhibition of aggregation in assay [2] is -4.2% (inactive). Further, the nuclei count in assay [2] was 105%; in assay [3], 106%. Besides, in assay [4], the fluorescence slope is -0.432 (inactive). The NADPH fluorescence slope in assay [5] is -2.1e-05 (inactive). Moreover, in assay [6], the slope was 0.00534 (inactive).
With `CCOC(=O)c1cccc(NC(=O)c2ccco2)c1`, the cell count in assay [1] was found to be 690. Besides, the inhibition in assay [1] is 2.9% (inactive); in assay [3] it was 38.8% (inactive); in assay [7] it was -16.7% (inactive); in assay [8], -83.6% (inactive). The inhibition of aggregation in assay [2] was -3.3% (inactive). The values for the nuclei count in assay [2] and in assay [3] were 100% and 97%, respectively. The fluorescence slope in assay [4] was -0.387 (inactive). Further, in assay [5], the NADPH fluorescence slope is -6e-05 (inactive). Besides, the slope in assay [6] is 0.00541 (inactive).
Turning to `Cn1c(=O)[nH]c(=O)c2c1nc(Br)n2Cc1ccccc1F`, the cell count in assay [1] came out at 668. Also, the inhibition in assay [1] is 8.8% (inactive); in assay [3] it was 4.9% (inactive); in assay [7], 9.21% (inactive); in assay [8], 12.8% (inactive). Besides, the inhibition of aggregation in assay [2] was 19.4% (inactive). In addition, the values for the nuclei count in assay [2] and in assay [3] were 68.3% and 106%, respectively. In assay [4], the fluorescence slope is -0.467 (inactive). Also, the NADPH fluorescence slope in assay [5] is -3.7e-05 (inactive). Further, in assay [6], the slope is 0.00509 (inactive).
As to `Cc1cc(C(F)(F)F)nc(SCC(=O)NC2=NC(=O)C(C)S2)n1` (centres undefined), the cell count in assay [1] came out at 370. The inhibition in assay [1] is 6.1% (inactive); in assay [3] it was 19.6% (inactive); in assay [7], -20.9% (inactive); in assay [8], -16.9% (inactive). Further, the inhibition of aggregation in assay [2] was 4.5% (inactive). The nuclei count in assay [2] stood at 109%; in assay [3] it was 99%. The fluorescence slope in assay [4] was -0.457 (inactive). Further, the NADPH fluorescence slope in assay [5] was -1.9e-05 (inactive). Further, the slope in assay [6] was 0.00515 (inactive).
Regarding `COc1ccc(-c2noc(COc3ccc(C)c(C)c3)n2)cc1OC`, in assay [1], the cell count worked out at 334. Further, the inhibition in assay [1] is 2.7% (inactive); in assay [3] it was 21.9% (inactive); in assay [7] it was -1.39% (inactive); in assay [8] it was 98.1% (active). Besides, the inhibition of aggregation in assay [2] was 8.8% (inactive). Besides, the nuclei count in assay [2] is 97.9%; in assay [3], 108%. In assay [4], the fluorescence slope is -0.316 (inactive). In addition, the NADPH fluorescence slope in assay [5] was -6.4e-05 (inactive). Besides, in assay [6], the slope was 0.00562 (inactive).
On to `CCOC(=O)c1[nH]c(=O)c2ccccc2c1O`, for which, in assay [1], the cell count was found to be 367. Moreover, the inhibition is -3.9% (inactive) in assay [1], -0.2% (inactive) in assay [3], -11.9% (inactive) in assay [7] and -8.42% (inactive) in assay [8]. Also, the inhibition of aggregation in assay [2] is 2.9% (inactive). Also, the nuclei count in assay [2] stood at 96.9%; in assay [3], 116%. Moreover, in assay [4], the fluorescence slope was -0.512 (inactive). Moreover, the NADPH fluorescence slope in assay [5] is -1.7e-05 (inactive). Also, the slope in assay [6] is 0.00472 (inactive).
For `CSC1=NCCN1C(=O)c1ccc(S(=O)(=O)N2CCCC2)cc1`, the cell count in assay [1] is 611. The inhibition in assay [1] is 0.8% (inactive); in assay [3], -7.2% (inactive); in assay [7] it was 11.2% (inactive); in assay [8] it was 33.2% (inactive). In assay [2], the inhibition of aggregation was 9.6% (inactive). Further, the nuclei count in assay [2] is 107%; in assay [3], 105%. Further, in assay [4], the fluorescence slope is -0.592 (inactive). The NADPH fluorescence slope in assay [5] is -1.6e-05 (inactive). Further, in assay [6], the slope is 0.00671 (inactive).

What is called inhibition is the change of the read-out against control, counted positive when it falls.
